Most compounds without a hit are left out; they make up all but 7.8% or so of the library.
Vaccinia Venus: inhibitors of vaccinia virus (Venus reporter); Vaccinia virus Venus reporter expression, fluorescence; Potency, µM (titrated, usually from 36.5 µM), for the others: top-dose activity change, negative = inhibition, actives largely listed as inhibitors; 330,000 tested, 0.46% active; calls by dose curve; tested in A549 cells; also: potency is read from the fitted curve at half-maximal effect; nearly all actives have a fitted effect of over 30% in size
VACV mCherry inh: inhibitors of vaccinia virus infection (mCherry reporter signal). Vaccinia virus mCherry reporter infection, fluorescence. AID 720579. 310,000 tested, 0.63% active. Potency, µM (doses to about 36.5 µM), for the others: at the highest dose activity change, negative = inhibition, hits mostly inhibitors; calls by dose curve; tested in A549 cells; also: potency is read from the fitted curve at half-maximal effect; nearly all actives have a fitted effect of over 35% in size
HCMV inh: human cytomegalovirus inhibition; HFF cells, HCMV-luciferase reporter, 72 h; hits give low values; activity change, negative = inhibition, % at 57.5 µM; 410,000 tested, 4.5% active; AID 1259415; in the data active = activity change below about -60%; inconclusive = no clear call, values can overlap the other calls; inactive = above about -39%
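After 16 h attachment at 37C, HFF cells received test compound and HCMV-luciferase (1 PFU/cell); reporter luminescence read 72 h later, data normalized against buffer-only and known inhibitor Salinomycin.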
Marburg entry inh: inhibitors of Marburg virus binding or cell entry; 300,000 tested, 1.8% active; Potency, µM (titrated, usually from 37.8 µM), inactives show at the top dose activity change, negative = inhibition, actives largely listed as inhibitors; Marburg virus pseudotyped entry inhibition, cell reporter; calls by dose curve; tested in HEK293 cells; also: potency is read from the fitted curve at half-maximal effect
LASV entry inh: Lassa virus entry inhibition; AID 540256; Lassa virus pseudotype entry inhibition, cell reporter; 300,000 tested, 1.2% active; Potency, µM (highest dose often 37.9 µM), for the others: at the top dose activity change, negative = inhibition, most hits filed as inhibitors; calls by dose curve; tested in HEK293 cells; also: potency is read from the fitted curve at half-maximal effect; nearly all actives have a fitted effect of over 50% in size
HCV inh: blocks hepatitis C virus; Huh7.5.1 HCVcc-Cre infection, luciferase reporter, 44 h; Potency, µM (highest dose often 41.8 µM), without a hit: at the top dose activity change, negative = inhibition, most hits filed as inhibitors; 340,000 tested, 3.4% active; active = well fitted inhibition curve with a large enough effect; inconclusive = small, poorly fitted or top-dose-only effect, or another doubt; inactive = no such curve, though single readings can be large or run the other way; also: potency is read from the fitted curve at half-maximal effect
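HCVcc-Cre virus at an moi near 0.5 was added right after compound to cells cultured 4 h from seeding (1,000 cells/well). Luciferase activity was determined 44 h later, 15 min after substrate addition at RT.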
* = called active by the depositor; ! = not confirmed by another sample; [ ] = remark or other dose. % is scaled to controls: 0 for no effect and ±100 for the full control effect.

What do the screens show for `CCOC(=O)c1c(NC(=O)CSc2nnc(-c3c[nH]c4ccccc34)n2CCOC)sc2c1CCCCC2`?
Vaccinia Venus: inconclusive; VACV mCherry inh: inconclusive; HCMV inh: -67*; Marburg entry inh: inconclusive; LASV entry inh: 23µM*; HCV inh: 6.3µM*

What do the screens show for `Cc1ccc(-n2c(=O)c3c(C)c(C(=O)N(C)C)sc3n(CC(=O)C(C)(C)C)c2=O)cc1C`?
Vaccinia Venus: -2%; VACV mCherry inh: -10%; HCMV inh: 18; LASV entry inh: inconclusive

Results for CC(=O)C1=C(c2ccc(C)cc2)N(C(C)=O)n2c(nnc2-c2ccccc2)S1 ?
Vaccinia Venus: -13%; VACV mCherry inh: -21%; HCMV inh: 39; LASV entry inh: -7%[46.1 µM]

How did Cc1ccc2nc(-c3sc4nc(C)cc(C)c4c3N)[nH]c2c1 do in these assays?
Vaccinia Venus: inconclusive; VACV mCherry inh: inconclusive; HCMV inh: 249; Marburg entry inh: inconclusive; LASV entry inh: 13µM*; HCV inh: 19%

What do the screens show for `O=C(c1ccc(CS(=O)c2ccccc2Cl)o1)N1CCN(c2ccccc2F)CC1` (stereo not drawn)?
Vaccinia Venus: -20%; VACV mCherry inh: -21%; HCMV inh: -67*; LASV entry inh: -13%[46.1 µM]

Results for CN1CCc2cc(O)c(O)cc2C(c2ccccc2)C1 (stereo not drawn) ?
Vaccinia Venus: -13%; VACV mCherry inh: inactive; HCMV inh: -25; Marburg entry inh: 13µM*!; LASV entry inh: inconclusive; HCV inh: inconclusive

What do the screens show for `COc1ccccc1NS(=O)(=O)c1cc(NC(=O)Cc2n[nH]c(=O)c3ccccc23)ccc1Cl`?
Vaccinia Venus: -14%; VACV mCherry inh: -8%; HCMV inh: 16; Marburg entry inh: inconclusive; LASV entry inh: inconclusive; HCV inh: 3.2µM*

How did Cc1nnc(N2CCC(C(=O)N3CCCCCC3)CC2)c2nn(-c3ccc(Cl)cc3)c(C)c12 do in these assays?
HCMV inh: 0; HCV inh: 8.9µM*

What do the screens show for `COc1ccccc1NC(=O)Cn1c(=O)n(-c2cccc(C)c2)c(=O)c2c1c1cc(C)ccc1n2C`?
Vaccinia Venus: -13%; VACV mCherry inh: 0%; HCMV inh: 116; LASV entry inh: 5%[46.1 µM]

How did CC1(Cc2ccc(F)cc2)C(=O)Nc2c(Cl)cccc21 (stereo not drawn) do in these assays?
Vaccinia Venus: inconclusive; VACV mCherry inh: inactive; HCMV inh: inconclusive

How did Cc1cccc(NC(=S)N/N=C/c2c[nH]c3ccccc23)c1 do in these assays?
Vaccinia Venus: inconclusive; VACV mCherry inh: inconclusive; HCMV inh: 5; Marburg entry inh: inconclusive; LASV entry inh: inconclusive; HCV inh: 10µM*

What do the screens show for `Cc1cc(-c2ccc(C)c(S(=O)(=O)N3CCOc4ccc(Cl)cc43)c2)on1`?
Vaccinia Venus: -20%; VACV mCherry inh: inconclusive; HCMV inh: -40; LASV entry inh: inconclusive

How did CC(=O)n1cc(N(C(=O)CCl)c2ccc(C)cc2)c2ccccc21 do in these assays?
Vaccinia Venus: -19%; VACV mCherry inh: -10%; HCMV inh: -97*; Marburg entry inh: 7.1µM*; LASV entry inh: inconclusive; HCV inh: 1.6µM*

Results for CC(=O)C12CCCCC1CC1[C@@H]3CC(C)C4=CC(=O)CC[C@]4(C)C3CC[C@@]12C (stereo partly drawn) ?
Vaccinia Venus: -12%; VACV mCherry inh: -6%; HCMV inh: -80*; Marburg entry inh: 14%[46.1 µM]; LASV entry inh: 28%[46.1 µM]; HCV inh: -19%

What do the screens show for `Cc1ccc(CCNS(=O)(=O)c2cc(-c3cc(C)no3)ccc2C)cc1`?
Vaccinia Venus: -14%; VACV mCherry inh: -14%; HCMV inh: 0; LASV entry inh: -16%[46.1 µM]

Results for CC(=O)N(/N=C/c1ccc([N+](=O)[O-])o1)c1nc2ccccc2c(=O)n1-c1ccccc1 ?
HCMV inh: -64*; HCV inh: -24%

How did COc1ccc(C(C)=O)cc1CSc1nnnn1-c1ccc(O)cc1 do in these assays?
HCMV inh: -31; HCV inh: -25%

How did CC1CCN(S(=O)(=O)c2c[nH]c(=O)[nH]c2=O)CC1 do in these assays?
Vaccinia Venus: -5%; VACV mCherry inh: -12%; HCMV inh: -22; Marburg entry inh: -5%[46.1 µM]; LASV entry inh: 9%; HCV inh: 10µM*

How did CCOC(=O)C1=CCN(S(=O)(=O)c2ccc(C)cc2)C1c1ccc(CC)cc1 (stereo not drawn) do in these assays?
Vaccinia Venus: -18%; VACV mCherry inh: -3%; HCMV inh: -97*

What do the screens show for `O=C(NCc1ccccc1)c1nc2ccccc2nc1-c1ccc(F)cc1`?
HCMV inh: 18

What do the screens show for `Cc1ccc(Nc2nc(N)c([N+](=O)[O-])c(N3CCCC(C)C3)n2)cc1C` (stereo not drawn)?
Vaccinia Venus: -3%; VACV mCherry inh: -10%; HCMV inh: -62*; Marburg entry inh: 2.2µM*; LASV entry inh: -6%; HCV inh: 34%

What do the screens show for `COc1cccc(-c2csc(N3CCN(C(=S)Nc4cccc(C)c4)CC3)n2)c1`?
Vaccinia Venus: -20%; VACV mCherry inh: -23%; HCMV inh: -67*; HCV inh: inconclusive

Results for Cc1cccc(NC(=O)CCc2ccc(N3C(N)=NC(N)=NC3(C)C)cc2)c1 ?
Vaccinia Venus: inconclusive; VACV mCherry inh: 5.6µM*; HCMV inh: -99*

How did Cc1cccc(C(=O)N2CCc3cc(CNS(=O)(=O)c4ccc(F)c(Cl)c4)ccc32)c1 do in these assays?
Vaccinia Venus: -15%; VACV mCherry inh: -16%; HCMV inh: -34; LASV entry inh: 22%[46.1 µM]

How did Cc1cccc(C(=O)OCc2cc(=O)n3ccsc3n2)c1 do in these assays?
Vaccinia Venus: -12%; VACV mCherry inh: -10%; HCMV inh: 12; LASV entry inh: 25%[46.1 µM]

What do the screens show for `COc1ccc(C(=O)COC(=O)c2ccc(N(C)C)cc2)cc1`?
Vaccinia Venus: -11%; VACV mCherry inh: 0%; HCMV inh: -10; Marburg entry inh: 0%[46.1 µM]; LASV entry inh: -1%[46.1 µM]; HCV inh: -7%

Compound activity as filed in PubChem BioAssay.
